From PubChem BioAssay (EPA / NIEHS)
Where “and” joins values, the source holds several entries; their conditions need not be identical. Equal entries are not always repeated. Results filed as inconclusive are left out. Some structures have more than one record in an assay (separate samples or runs), and their calls can disagree. Calls of active or inactive are those of the source. How the source made its calls: active means hit-call score of the fitted dose curve at least 0.9, where 1 is the maximum; inconclusive means response in the unintended direction; inactive means score below 0.9.

What follows are molecules tested against Estrogen receptor (Homo sapiens) (UniProt P03372) (assay: NVS_NR_hER: NovaScreen (NVS) Nuclear Receptor Binding Assay for human Estrogen Receptor (ER) (AID 2283348)).
Chain of Estrogen receptor (Homo sapiens) (P03372 whole entry, looked up): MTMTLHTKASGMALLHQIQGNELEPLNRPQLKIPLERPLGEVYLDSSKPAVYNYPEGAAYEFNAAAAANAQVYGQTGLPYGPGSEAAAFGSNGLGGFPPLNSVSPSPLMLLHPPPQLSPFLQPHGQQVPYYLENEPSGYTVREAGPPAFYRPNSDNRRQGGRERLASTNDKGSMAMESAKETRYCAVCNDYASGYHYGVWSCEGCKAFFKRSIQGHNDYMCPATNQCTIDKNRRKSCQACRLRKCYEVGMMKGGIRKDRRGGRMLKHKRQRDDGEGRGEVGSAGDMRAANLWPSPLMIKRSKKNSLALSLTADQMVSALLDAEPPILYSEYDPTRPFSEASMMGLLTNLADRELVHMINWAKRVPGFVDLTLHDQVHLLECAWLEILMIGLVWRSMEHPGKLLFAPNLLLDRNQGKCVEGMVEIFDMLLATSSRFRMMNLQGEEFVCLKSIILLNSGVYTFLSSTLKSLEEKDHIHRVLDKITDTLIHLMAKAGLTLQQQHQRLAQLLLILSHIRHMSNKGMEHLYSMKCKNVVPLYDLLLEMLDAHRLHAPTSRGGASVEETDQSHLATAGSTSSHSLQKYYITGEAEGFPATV
Experimental: NVS_NR_hER is a biochemical, single-readout assay that uses extracted gene-proteins from MCF7 in a cell-free assay. Measurements were taken 18 hours after chemical dosing in a 96-well plate.NVS_NR_hER is one of one assay component(s) measured or calculated from the NVS_NR_hER assay. It is designed to make measurements of radioligand binding, a form of binding reporter, as detected with scintillation counting signals by Lysate-based radiodetection technology.Data from the assay component NVS_NR_hER was analyzed into 1 assay endpoint. This assay endpoint, NVS_NR_hER, was analyzed in the positive analysis fitting direction relative to DMSO as the negative control and baseline of activity. Using a type of binding reporter, loss-of-signal activity can be used to understand changes in the binding as they relate to the gene ESR1. Furthermore, this assay endpoint can be referred to as a primary readout, because the performed assay has only produced 1 assay endpoint. To generalize the intended target to other relatable targets, this assay endpoint is annotated to the nuclear receptor intended target family, where the subfamily is steroidal.
Binding assays used specific radioligands (tritiated, iodinated) with non-radioactive competitive displacement ligands in agonist or antagonist protocols (as indicated) and various reference compounds and inhibitors to titrate specific binding to receptors and transporters. Most enzyme assays (CYPs, kinases, phosphatases, proteases, HDACs) used recombinant protein and specific substrates (fluorescence mostly, some colorimetric and radioactive) and inhibitors, followed by a biochemical separation of substrate and product. All assays for the biochemical HTS were initially run in duplicate at a single concentration (10 uM for CYP450 assays and 25 uM for all others). […] Each assay was run with positive and negative controls, and concurrent controls on every plate. The follow-up (secondary) screen tested active chemical-pairs in concentration series, as well as a few additional assays not tested in the primary screen, some selected negative inactives, and several cases re-run in the concentration series for confirmatory purposes.

Row | Structure (SMILES) | outcome | AC50
1 | C[C@@H]1C[C@H]2[C@@H]3CCC4=CC(=O)C=C[C@]4(C)[C@@]3(F)[C@@H](O)C[C@]2(C)[C@@]1(O)C(=O)COP(=O)(O)O | inactive | –
2 | CC1=C(/C=C/C(C)=C/C=C/C(C)=C/C(=O)O)C(C)(C)CCC1 | inactive | –
3 | O=C1OC2(c3ccccc31)c1cc(Br)c(O)c(Br)c1Oc1c2cc(Br)c(O)c1Br | inactive | 16.8 µM (active)
4 | Cc1cc(CCN2CCN(c3nsc4ccccc34)CC2)cc2c1NC(=O)CC2(C)C | inactive | –
5 | CCC(C)(C)C1CCC(O)CC1 (stereo unspecified) | inactive | 3.1 µM (active) and 2.51 µM (active)
6 | c1ccc2cc3c(ccc4ccccc43)cc2c1 | inactive | –
7 | Oc1cc2ccccc2c2ccccc12 | inactive | –
8 | CCCCCCCCCCCCCC[N+](C)(C)C | – | 35 µM (active)
9 | CCCCCCCCCCCCN1CCCC1=O | inactive | –
10 | c1ccc2c(c1)Cc1ccccc1-2 | inactive | –
11 | Cc1oc(-c2ccccc2)nc1CCOc1ccc(C[C@H](Nc2ccccc2C(=O)c2ccccc2)C(=O)O)cc1 | inactive | –
12 | NC(=O)N(O)[C@@H]1C=C[C@H](Oc2cccc(Oc3ccc(F)cc3)c2)C1 | inactive | –
13 | ClC1=C(Cl)C(Cl)(Cl)C(Cl)=C1Cl | inactive | –
14 | Cc1cc(C)c(O)c(C)c1 | inactive | –
15 | CC[C@H](c1ccc(O)cc1)[C@@H](CC)c1ccc(O)cc1 | – | 0.0334 nM (active) and 2.46 nM (active) and 2.68 nM (active)
16 | COCC(C)O (stereo unspecified) | – | 1.82 µM (active)
17 | CCCCCCCCCCCCc1ccccc1S(=O)(=O)O | – | 40.6 µM (active)
18 | O=[N+]([O-])c1ccc(O)cc1 | inactive | –
19 | O=C(O)Cc1cc(I)c(Oc2cc(I)c(O)c(I)c2)c(I)c1 | inactive | –
20 | NC(=O)N1C(=O)C(C(=O)c2cc(Cl)cs2)c2cc(F)c(Cl)cc21 (stereo unspecified) | inactive | –
21 | OC1CCCCC1 | inactive | 0.0267 µM (active)
22 | CN(C)C=O | inactive | –
23 | CC(C)(C)CC(C)(C)c1ccc(O)c(-n2nc3ccccc3n2)c1 | inactive | –
24 | OC1CCC(C2CCCCC2)CC1 (stereo unspecified) | inactive | –
25 | CCc1nn(C2CCCCC2)c2cc(C3(C#N)CCC(C(=O)O)CC3)ccc12 (stereo unspecified) | inactive | –
26 | CCN(CC)CCNc1ccc(CNC=O)c2sc3ccc(OC)cc3c(=O)c12 | inactive | –
27 | CCCOC(=O)c1ccc(O)cc1 | – | 6.72 µM (active) and 10.6 µM (active)
28 | OCCC(F)(F)C(F)(F)C(F)(F)C(F)(F)C(F)(F)C(F)(F)C(F)(F)C(F)(F)F | inactive | –
